M1 PAM parental: nonselective calcium activators in parental CHO-K1 cells, primary screen, counter-screen for M1 PAM project, cell-based, Fluo-8 calcium fluorescence, full deck, 1536-well; ATP EC20; 0% at ATP EC20, 100% at ATP max; activation, % at 3 µM; hit rate 0.02% among 360,000; AID 602247, 2012;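 active means activation above the run cutoff, the mean activation of all test compounds plus 3 SD, cut at about 40% in these data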;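 further: peak over basal fluorescence ratio in a 140 s read after ATP addition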
ANO1 activ: TMEM16A chloride channel activators or potentiators, primary screen, cell-based, HTS. HEK293 TMEM16A/YFP-H148Q/I152L, iodide quench fluorescence; active compounds read low. B-score at 10 µM. hit rate 0.3% among 340,000. Anoctamin-1 (Mus musculus), Q8BHY3;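 active means fluorescence-ratio B-score plate-corrected deviation score at least 3 library SD below zero, with starting fluorescence score within 5 deviations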;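 further: channel opened by trigger with iodide after compound preincubation; score built on the fluorescence ratio of max minus min over baseline; more negative score means more quench and so TMEM16A activation or potentiation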
M1 ag parental: counter-screen for M1 agonists: effect in parental CHO-K1 cells; hit rate 0.48% among 360,000; activation, % at 3 µM; Fluo-8 calcium fluorescence; scaled to maximal ATP response, vehicle zero; in the data active means activation above about 15%;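 further: untransfected CHO-K1 host cells lacking M1 receptor as counterscreen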
ANO1 block: TMEM16A chloride channel inhibitors, primary screen, cell-based, HTS. Anoctamin-1 (Mus musculus), Q8BHY3. HEK293 TMEM16A/YFP iodide influx fluorescence, ionomycin. normalized B-score (activity score, 25-100; higher = stronger inhibition) at 10 µM. hit rate 1.2% among 310,000. AID 588511, 2011;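 active means ratio plate-corrected score three or more library SD toward inhibition, starting fluorescence score within five deviations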;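 further: score derived from kinetic fluorescence span divided by baseline fluorescence per well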
CHO-K1 Ca antag: M1 antagonist counterscreen hit in parental CHO-K1 cells; ATP-induced calcium, Fluo-8 fluorescence; inhibition, % at 3 µM; hit rate 0.6% among 360,000; AID 602250;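 active means inhibition above a per-plate cutoff, the plate's mean sample inhibition plus 3 SD, cut at about 24% in these data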;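 further: 0% = DMSO plus EC80 ATP and 100% = DMSO alone without ATP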
NTR1 agonist: agonists of human NTR1, primary screen, imaging, U2OS cells, beta-arrestin-GFP, high content; Neurotensin receptor type 1 (Homo sapiens), P30989; NTR1-U2OS beta-arrestin-GFP spot imaging, agonist mode; activation, % at 20 µM; hit rate 0.17% among 330,000; AID 493036, 2011;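 active means activation at or above 40% of the spot to cytoplasm intensity ratio, with at least 20 cells analyzed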;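 further: 0% = DMSO without peptide and 100% = 100 nM NTR1 peptide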
Numbers without * were called inactive; i = inactive; . = not tested or not shown. This is a sample that favours compounds with a hit; in the whole collection about 2.2% have one here.

SMILES | M1 PAM parental | ANO1 activ | M1 ag parental | ANO1 block | CHO-K1 Ca antag | NTR1 agonist
Fc1ccccc1CNc1ncnc2sccc12 | 11.7 | i | 11.9 | i | 9.3 | 0.5
CC(NC(=O)Nc1ccc([N+](=O)[O-])cc1)C(c1cccs1)N1CCCC1 (stereo not given) | 2.0 | i | 25.1* | i | 12.2 | -1.1
NC(N)=NCCCS(=O)(=O)Nc1ccc(Nc2c3ccccc3nc3cc([N+](=O)[O-])ccc23)cc1 | -4.5 | i | 0.9 | . | -5.4 | .
CCCCc1ccc(NC(=S)Nc2ccc(Cl)c(S(=O)(=O)N(C)C)c2)cc1 | 17.0 | i | 0.8 | 100* | -5.3 | .
CCCCCCN1C[C@@H](n2cc(-c3ccc(F)cc3)nn2)[C@H](O)C[C@@H]1c1ccc(Cl)cc1 | 11.8 | . | 0.6 | . | -5.4 | .
Cc1noc(C)c1S(=O)(=O)Nc1ccc2c(c1)C(=O)N([C@@H](C)CO)C[C@H](C)[C@@H](CN(C)Cc1ccc(C(F)(F)F)cc1)OCCCC[C@H](C)O2 | -1.8 | . | -0.5 | . | 0.4 | .
COc1ccc(S(N)(=O)=O)cc1C(=O)OCCCOc1ccc(F)cc1 | 2.0 | i | 18.3* | i | 10.8 | 0.2
C#CCOCCOCCOCCNc1nc(N2CCN(C(=O)CCCCCCCCCCNC(=O)Cn3cc(CCCCCN)nn3)CC2)nc(N2CCN(C(=O)CCCCCCCCCCNC(=O)[C@@H](CCSC)n3cc(CCO)nn3)CC2)n1 | 18.4 | -4.6* | 0.8 | i | -14.0 | 1.0
CCN(CC)C(=O)c1cccc(-c2csc(C(O)c3cccc(OC)c3)n2)c1 (stereo not given) | -9.4 | . | 13.1 | . | 9.4 | .
CC(C)(C)c1cc(=O)[nH]c(SCc2ccccc2Cl)n1 | -1.0 | i | -0.1 | i | -8.4 | 2.1
CC(C)(C)NC(=O)C1c2ccccc2OCC(=O)N1Cc1ccccn1 (stereo not given) | 4.0 | . | 0.3 | . | -12.2 | .
CCCc1cc(-c2n[nH]c(C)c2-c2ccc(C(=O)OCC)o2)c(O)cc1O | 6.3 | i | 0.1 | i | -2.5 | 5.6
Cc1ccc(S(=O)(=O)Nc2ccccc2C(N)=O)cc1 | -8.4 | i | -0.1 | i | 15.7 | 0.1
CCN1/C(=C/c2ccc3cc(C)cc(C)c3[n+]2CC)Sc2cc(C)ccc21 | -10.6 | i | 21.3* | . | 40.3* | .
CCOC(=O)[C@]12CCC=C1N(Cc1ccco1)C(=O)[C@H](CC(=O)NCCCN1CCCC1=O)C2 | -2.8 | . | 0.4 | . | -3.7 | .
C[C@H]1CN(CCc2ccccc2)C(=O)[C@@H]1CC(=O)Nc1ccccc1 | 11.9 | . | 0.8 | . | -13.7 | .
O=C1OCCC1Sc1nnc(-c2ccc(Cl)cc2Cl)o1 (stereo not given) | 3.5 | i | 4.5 | 25* | -20.4 | 6.8
COc1cc2c(cc1OC)[C@@H](NC(=O)C(C)C)[C@H](OCc1ccccc1)C2 | 20.2 | . | 1.3 | . | -12.3 | -0.6
O=C(O)C1CC=CCC1C(=O)Nc1ccccc1 (stereo not given) | -5.8 | i | -0.3 | i | 25.1* | -1.1
Cc1ccccc1OCc1n(CC(=O)OC2CC(C)CCC2C(C)C)c2ccccc2[n+]1C (stereo not given) | 4.0 | i | 1.3 | 100* | 9.9 | 29.6
COc1ccccc1Nc1nc2c(C)cccc2cc1C#N | 9.4 | i | 0.2 | i | -5.2 | 11.2
CCN(CC)C(=O)c1cccc(-c2csc(C(C)(NC(C)=O)c3ccc(OC)cc3)n2)c1 (stereo not given) | 11.3 | . | 0.7 | . | -16.6 | .
CCOC(=O)c1cnn(-c2ccccc2)c1NC(=O)c1ccc(C)cc1 | 15.9 | i | 0.4 | 25* | -4.1 | 1.0
O=C(COc1ccccc1)NNC(=S)NC(=O)c1ccc(Cl)cc1Cl | . | . | . | 25* | . | -1.5
N#Cc1nnn2c1nc(N)c1c(Cl)cccc12 | 19.0 | . | 6.3 | . | 2.4 | .
C#CCOCCOCCOCCNc1nc(N2CCN(C(=O)CCCCCCCCCCNC(=O)[C@H](CO)n3cc(CCCSC)nn3)CC2)nc(N2CCN(C(=O)CCCCCCCCCCNC(=O)[C@H](CCCN=C(N)N)n3cc(C[C@@H](C)CC)nn3)CC2)n1 | 10.0 | -32* | 1.1 | 25* | -13.3 | 19.7
Cc1ccc(/C=C2/NC(=O)N(Cc3ccccc3)C2=O)s1 | -7.5 | i | 1.6 | i | 27.4* | 2.7

Screens deposited in PubChem BioAssay by several laboratories.
